In PubChem BioAssay (Tox21):
Results filed as inconclusive are left out. The source made the active and inactive calls. Unless noted, the call rests on the fitted dose curve; in most records, active means well fitted curve in the direction sought with a large enough effect in the repeat runs; inconclusive means weak or mixed curves; inactive means no such curve, though single readings can be large; an effect the other way counts as inactive or inconclusive.

Key:
[1] = target: Peroxisome proliferator-activated receptor gamma (Homo sapiens) (UniProt P37231); assay: qHTS assay to identify small molecule agonists of the peroxisome proliferator-activated receptor gamma (PPARg) signaling pathway (AID 743094; active means well fitted activation curve with a large enough effect in the signal ratio in the repeat runs, not every such curve was filed as active; the % refers to the signal ratio)
In short: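 Compounds dissolved in DMSO were added to PPARg UAS-bla HEK293H cells for 17 h at 37C, and reporter expression was quantified by fluorescence intensity after 1 h with LiveBLAzer B/G FRET substrate.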

[2] = qHTS assay to identify small molecule antagonists of the peroxisome proliferator-activated receptor gamma (PPARg) signaling pathway - cell viability counter screen (AID 743194); further: nearly all actives have a fitted effect of over 55% in size
In short: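 Cytotoxicity counter screen in PPARg-bla HEK293H cells, same wells as reporter assay. Compounds plus 50 nM rosiglitazone (final) for 17 h at 37 C, then viability read by CellTiter-Glo luminescence.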

[3] = qHTS assay for small molecule agonists of the antioxidant response element (ARE) signaling pathway (AID 743202; active means well fitted activation curve with a large enough effect in the signal ratio in the repeat runs, not every such curve was filed as active; the % refers to the signal ratio; further: potency means the concentration at half of the fitted maximal effect)
In short: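 ARE-bla HepG2 cells (beta-lactamase reporter under the antioxidant response element), plated 5 hours, then exposed to compounds 16 hours at 37 C. LiveBLAzer B/G FRET substrate added for 2 hours at room temperature; fluorescence intensity read.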

[4] = qHTS assay for small molecule agonists of the antioxidant response element (ARE) signaling pathway - cell viability counter screen (AID 743203; calls by dose curve; further: nearly all actives have a fitted effect of over 55% in size)
In short: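 Following 16 hrs of compound treatment at 37C, HepG2 cells with an ARE-controlled beta-lactamase gene were lysed with CellTiter-Glo. Luminescence was read after 30 min at room temperature.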

[5] = qHTS assay for small molecule activators of the heat shock response signaling pathway - cell viability counter screen (AID 743209); further: nearly all actives have a fitted effect of over 50% in size
In short: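 Readout: CellTiter-Glo luminescence, 30 min at room temperature. System: HSE-bla HeLa cells, 1500/well, plated overnight. Treatment: compounds in DMSO, 5 h at 37 C.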

[6] = qHTS assay to identify small molecule agonists of the peroxisome proliferator-activated receptor delta (PPARd) signaling pathway - cell viability counter screen (AID 743211); further: nearly all actives have a fitted effect of over 55% in size
In short: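 Viability was measured as CellTiter-Glo luminescence (30 min, room temperature) in the same wells as the beta-lactamase readout. GeneBLAzer PPARd UAS-bla HEK293H cells received compound after 5 h plating and were incubated 17 h at 37 C.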

[7] = target: Peroxisome proliferator-activated receptor gamma (Homo sapiens) (UniProt P37231); assay: qHTS assay to identify small molecule antagonists of the peroxisome proliferator-activated receptor gamma (PPARg) signaling pathway (AID 743191; calls by dose curve; further: series mostly up to about 63 µM; nearly all actives have a fitted effect of over 30% in size)
In short: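 GeneBLAzer PPARg UAS-bla HEK293H cells, 5 h post-plating, exposed to compounds 17 h at 37C. LiveBLAzer B/G FRET substrate added for 1 h at room temperature; beta-lactamase reporter read by fluorescence intensity.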

[8] = qHTS assay for small molecule activators of the heat shock response signaling pathway (AID 743210; active means well fitted activation curve with a large enough effect in the signal ratio in the repeat runs, with a control signal flat, not every such curve was filed as active; the % refers to the signal ratio; further: series mostly up to about 63 µM)
In short: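 HSE-bla HeLa cells (beta-lactamase reporter under heat shock response elements), plated overnight, then exposed to compounds 5 h at 37 C; LiveBLAzer B/G FRET substrate added, 2.5 h at room temperature, fluorescence intensity read.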

[9] = qHTS assay to identify small molecule that activate the aryl hydrocarbon receptor (AhR) signaling pathway - cell viability counter screen (AID 743086);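 further: HepG2 liver cells carrying the AhR DRE luciferase reporter; series mostly up to about 70 µM; nearly all actives have a fitted effect of over 45% in size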
In short: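 HepG2-AhR-luc (HG2L7.5c1) cells, 4000/well, treated 24 h at 37 C with compound; viability measured as CellTiter-Fluor fluorescence after 30 min in the same wells as the luciferase read.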

Measured: Potency

Chain of Peroxisome proliferator-activated receptor gamma (Homo sapiens) (P37231 whole entry, looked up): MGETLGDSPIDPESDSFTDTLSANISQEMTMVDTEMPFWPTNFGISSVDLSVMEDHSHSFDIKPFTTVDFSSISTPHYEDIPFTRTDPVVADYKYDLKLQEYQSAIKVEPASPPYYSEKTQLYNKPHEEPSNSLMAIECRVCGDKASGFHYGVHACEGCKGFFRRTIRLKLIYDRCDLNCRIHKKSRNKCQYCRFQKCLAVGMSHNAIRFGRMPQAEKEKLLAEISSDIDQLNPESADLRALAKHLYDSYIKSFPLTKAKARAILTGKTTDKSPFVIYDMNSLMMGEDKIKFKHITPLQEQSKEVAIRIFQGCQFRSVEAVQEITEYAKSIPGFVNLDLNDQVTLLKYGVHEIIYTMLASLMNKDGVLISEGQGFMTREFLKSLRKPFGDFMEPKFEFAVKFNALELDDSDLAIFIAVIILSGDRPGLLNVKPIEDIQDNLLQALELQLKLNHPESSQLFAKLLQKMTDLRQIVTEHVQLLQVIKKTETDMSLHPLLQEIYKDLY

Cc1ccc(C(=O)c2ccc(CC(=O)O)n2C)cc1
inactive: [1] | [2] | [3] | [4] | [5] | [6]

CCOC(=O)c1ccccc1
inactive: [1] | [7] | [2] | [3] | [4] | [5] | [8] | [6]

CC(C)COC(=O)c1ccc(N)cc1
inactive: [1] | [7] | [2] | [3] | [4] | [5] | [8] | [6]

O=C(O)CCCC[P+](c1ccccc1)(c1ccccc1)c1ccccc1
inactive: [7] | [2] | [3] | [4] | [5] | [8] | [6]

Cc1coc2ccccc2c1=O
inactive: [7] | [3] | [4] | [5] | [6]

C=CCCC(=O)O
inactive: [1] | [7] | [2] | [3] | [4] | [5] | [8] | [6]

COc1ccnc(CS(=O)c2nc3cc(OC(F)F)ccc3[nH]2)c1OC (stereo not given)
inactive: [1] | [2] | [4] | [5] | [8] | [6]
active: [3] 27.5 µM

C[N+](C)(C)CCCCCCCCCC[N+](C)(C)C
inactive: [1] | [2] | [3] | [4] | [5] | [6]

CCN(C=O)CC
inactive: [9] | [2] | [4] | [5] | [8] | [6]

C=C(C)C(=O)OCC(O)CO (stereo not given)
inactive: [7] | [2] | [3] | [4] | [5] | [8] | [6]

C=C(C)C(=O)OCC1CCCO1 (stereo not given)
inactive: [2] | [3] | [4] | [5] | [6]

CC(C)C[C@@H](N)C(=O)O
inactive: [1] | [3] | [4] | [5] | [6]

CC1=NN(c2cc(S(=O)(=O)O)ccc2Cl)C(=O)C1N=Nc1ccccc1 (stereo not given)
inactive: [1] | [7] | [2] | [3] | [4] | [5] | [6]
